# Several values for one entry are separate records, joined by “and”; a condition that tells them apart may be missing. Equal values may be shown once. Unmarked numbers belong to inactive results. Where a call stands in place of a potency, no number is given. For some assays here: Potency and affinity values are given separately. Activity calls are given as the source filed them.
# Experiments:
# [1] = Ebola virus entry assay, green fluorescence channel
# [2] = Ebola virus entry assay, blue channel fluorescence
# [3] = Ebola virus entry assay, green fluorescence channel; remark: listed apart in the source
# [4] = Ebola virus entry assay, ratio channel readout
# [5] = Ebola virus entry assay, blue channel fluorescence; remark: listed apart in the source
# [6] = Ebola virus entry assay, ratio channel
Compound,efficacy [1],outcome [2],outcome [3],outcome [4],outcome [5],AC50 [6],AC50 [5],outcome [6],AC50 [2],AC50 [4],AC50 [3]
CN(C)[C@@H]1C(=O)C(C(N)=O)=C(O)[C@@]2(O)C(=O)C3=C(O)c4c(O)ccc(Cl)c4[C@@H](O)[C@H]3C[C@@H]12,117%,inactive,inactive,inactive,inactive,28.2 µM (active),,,,,
COc1cc(C(C)=O)ccc1OCCCN1CCC(c2noc3cc(F)ccc23)CC1,81.4%,inactive,inactive,inactive,,28.2 µM (active),31.6 µM (active),,,,
Cc1cn[nH]c1,-9.66%,inactive,inactive,inactive,,,,,,,
CC(C)C[C@H](NC(=O)[C@H](Cc1ccccc1)NC(=O)c1cnccn1)B(O)O,-28.6%,inactive,inactive,inactive,,1.26 µM (active),0.0794 µM (active),,,,
CN(C)CCC[C@@]1(c2ccc(F)cc2)OCc2cc(C#N)ccc21,55%,inactive,inactive,inactive,,,39.8 µM (active),inactive,,,
COc1cc(NCc2ccc3nc(N)nc(N)c3c2C)cc(OC)c1OC,44.2%,inactive,inactive,inactive,,28.2 µM (active),35.5 µM (active),,,,
CC(S)C(=O)NCC(=O)O (stereo unspecified),-25.6%,inactive,inactive,inactive,,,,,,,
OC(CCN1CCCC1)(c1ccccc1)C1CCCCC1 (stereo unspecified),120%,inactive,inactive,inactive,,20 µM (active),25.1 µM (active),,,,
NC(=O)C(c1ccccc1)(c1ccccc1)[C@@H]1CCN(CCc2ccc3c(c2)CCO3)C1,91.3%,inactive,inactive,inactive,,31.6 µM (active),39.8 µM (active),,,,
NCCCC(O)(P(=O)(O)O)P(=O)(O)O,11.2%,,inactive,inactive,,,,,4.47 µM (active),,
CCCSc1ccc2nc(NC(=O)OC)[nH]c2c1,60.2%,inactive,inactive,inactive,,3.98 µM (active),3.16 µM (active),,,,
CN1C(=O)CC(C)(c2ccccc2)C1=O (stereo unspecified),-45.4%,inactive,inactive,inactive,inactive,,,,,,
CCN(CC)CCOC(=O)C1(C2CCCCC2)CCCCC1,45%,inactive,inactive,inactive,,10 µM (active),12.6 µM (active),,,,
CNCCCC1c2ccccc2C=Cc2ccccc21,60.1%,,inactive,,,8.91 µM (active),10 µM (active),,11.2 µM (active),8.92 µM (active),
CN(C)c1cc(NC(=O)CNC(C)(C)C)c(O)c2c1C[C@@H]1C[C@H]3[C@H](N(C)C)C(=O)C(C(N)=O)=C(O)[C@@]3(O)C(=O)C1=C2O,47.7%,inactive,inactive,inactive,,8.91 µM (active),8.91 µM (active),,,,
O=C(O)c1ccc(-n2nc(-c3ccccc3O)nc2-c2ccccc2O)cc1,48%,inactive,inactive,inactive,inactive,,,,,,
CN(Cc1cnc2nc(N)nc(N)c2n1)c1ccc(C(=O)N[C@@H](CCC(=O)O)C(=O)O)cc1,38.5%,inactive,inactive,inactive,inactive,,,inactive,,,
Cc1ccc(-c2cc(C(F)(F)F)nn2-c2ccc(S(N)(=O)=O)cc2)cc1,26.9%,inactive,inactive,inactive,,,39.8 µM (active),inactive,,,
CC(=O)Nc1nnc(S(N)(=O)=O)s1,-19.1%,inactive,inactive,inactive,inactive,,,,,,
CS(=O)(=O)CCNCc1ccc(-c2ccc3ncnc(Nc4ccc(OCc5cccc(F)c5)c(Cl)c4)c3c2)o1,108%,inactive,inactive,inactive,,3.98 µM (active),3.55 µM (active),,,,
CN1CCN(C2=Nc3ccccc3Oc3ccc(Cl)cc32)CC1,112%,inactive,inactive,inactive,,31.6 µM (active),39.8 µM (active),,,,
CN1CCC[C@@H]1CCO[C@](C)(c1ccccc1)c1ccc(Cl)cc1,-151%,,inactive,,,1.41 µM (active),1.78 µM (active),,3.55 µM (active),3.17 µM (active),
COC(=O)Nc1nc2ccc(C(=O)c3ccccc3)cc2[nH]1,81.3%,,inactive,inactive,,1.26 µM (active),1.41 µM (active),,5.62 µM (active),,

Compound,efficacy [1],outcome [2],outcome [3],outcome [4],outcome [5],AC50 [6],AC50 [5],outcome [6],AC50 [2],AC50 [4],AC50 [3]
O=C1CCc2cc(OCCCCc3nnnn3C3CCCCC3)ccc2N1,80.2%,inactive,inactive,inactive,inactive,,,inactive,,,
Cc1nc(-c2ccc(OCC(C)C)c(C#N)c2)sc1C(=O)O,65.9%,inactive,inactive,inactive,inactive,,,,,,
CC(C)(C)NC(=O)[C@H]1CC[C@H]2[C@@H]3CC[C@H]4NC(=O)C=C[C@]4(C)[C@H]3CC[C@]12C,71.8%,inactive,inactive,inactive,inactive,,,inactive,,,
COC(=O)CCc1ccc(OCC(O)CNC(C)C)cc1 (stereo unspecified),35.4%,inactive,inactive,inactive,,,22.4 µM (active),inactive,,,
Cc1nc(Nc2ncc(C(=O)Nc3c(C)cccc3Cl)s2)cc(N2CCN(CCO)CC2)n1,82.9%,inactive,inactive,inactive,,7.94 µM (active),8.91 µM (active),,,,
Cc1ccccc1C(OCCN(C)C)c1ccccc1 (stereo unspecified),62.3%,,inactive,inactive,,8.91 µM (active),7.94 µM (active),,10 µM (active),,
COc1cc2nc(N3CCN(C(=O)C4COc5ccccc5O4)CC3)nc(N)c2cc1OC (stereo unspecified),97.9%,inactive,inactive,inactive,,15.8 µM (active),15.8 µM (active),,,,
CCC(=O)C(CC(C)N(C)C)(c1ccccc1)c1ccccc1 (stereo unspecified),118%,inactive,inactive,inactive,,7.94 µM (active),10 µM (active),,,,
CN(C)CCCN1c2ccccc2CCc2ccc(Cl)cc21,-191%,,inactive,,,3.16 µM (active),3.16 µM (active),,7.94 µM (active),6.31 µM (active),
CC[C@]1(O)C[C@@H]2CN(CCc3c([nH]c4ccccc34)[C@@](C(=O)OC)(c3cc4c(cc3OC)N(C)[C@H]3[C@@](O)(C(=O)OC)[C@H](OC(C)=O)[C@]5(CC)C=CCN6CC[C@]43[C@@H]65)C2)C1,-50.1% and 54.6%,,inactive,inactive,,1 µM (active) and 891 nM (active),0.794 µM (active),,0.0009 µM (active),,
CN(C)c1ccc(O)c2c1C[C@H]1C[C@H]3[C@H](N(C)C)C(=O)C(C(N)=O)=C(O)[C@@]3(O)C(=O)C1=C2O,116%,inactive,inactive,inactive,inactive,,,inactive,,,
C[C@@H](NCCCc1cccc(C(F)(F)F)c1)c1cccc2ccccc12,-223%,inactive,inactive,inactive,,3.55 µM (active),3.98 µM (active),,,,
CN(C)CCC=C1c2ccccc2C=Cc2ccccc21,108%,inactive,inactive,inactive,,10 µM (active),11.2 µM (active),,,,
CN(C)CC/C=C1\c2ccccc2COc2ccccc21,117%,inactive,inactive,inactive,,14.1 µM (active),20 µM (active),,,,
COc1cc(NC(C)CCCN)c2ncccc2c1 (stereo unspecified),-153%,inactive,inactive,inactive,,3.55 µM (active),5.01 µM (active),,,,
COC(=O)C1=C(C)NC(C)=C(C(=O)OCCN(C)Cc2ccccc2)C1c1cccc([N+](=O)[O-])c1 (stereo unspecified),-75%,inactive,inactive,inactive,,10 µM (active),12.6 µM (active),,,,
NC[C@H](O)c1ccc(O)c(O)c1,112%,inactive,inactive,inactive,,7.94 µM (active),12.6 µM (active),,,,
COCCCC/C(=N\OCCN)c1ccc(C(F)(F)F)cc1,124%,inactive,inactive,inactive,,14.1 µM (active),15.8 µM (active),,,,
CN1CCN(CCCN2c3ccccc3Sc3ccc(Cl)cc32)CC1,-144%,inactive,inactive,inactive,,3.98 µM (active),7.08 µM (active),,,,
CCN(CC)CCCC(C)Nc1ccnc2cc(Cl)ccc12 (stereo unspecified),34.3%,,inactive,,,1.12 µM (active),1.26 µM (active),,3.98 µM (active),2.82 µM (active),
C[C@@H](O)[C@H]1C(=O)N2C(C(=O)O)=C(S[C@@H]3CN[C@H](CNS(N)(=O)=O)C3)[C@H](C)[C@H]12,41.5%,inactive,inactive,inactive,inactive,,,inactive,,,
CC(CN(C)C)CN1c2ccccc2CCc2ccccc21 (stereo unspecified),31.5%,inactive,inactive,,,6.31 µM (active),7.94 µM (active),,,14.1 µM (active),
OCCN(CCO)c1nc(N2CCCCC2)c2nc(N(CCO)CCO)nc(N3CCCCC3)c2n1,489%,inactive,,inactive,inactive,,,inactive,,,25.1 µM (active)
